Structures are written as SMILES. The whole screen tested about 5,500 compounds, of which about 2,000 (36%) were called active. About 18% were inconclusive and are not listed. This is one part of the list. Unmarked numbers belong to inactive results. No stated cut-off is given here; in the data, active means normalized growth mostly below about 0.91 (no sharp cut-off); inconclusive means no clear call, values can overlap the other calls; inactive means mostly above about 0.92.

The nature of the assay: chemical genetic growth profiling, strain panel (AID 1159580).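 Further: tested at 20 µM; growth read once vehicle control cultures reached saturation at 30 °C; 1 = growth at the plate median or of vehicle wells.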 As to conditions: growth OD.
Setting [1] is: S. cerevisiae deletion strains, locus YAL013W, strain DEP1, stronger effect = lower value.
Where [2] appears, read: S. cerevisiae deletion strains, locus YBR229C, strain ROT2, stronger effect = lower value.
Where [3] appears, read: S. cerevisiae deletion strains, locus YDL101C, strain DUN1, stronger effect = lower value.
Where [4] appears, read: S. cerevisiae deletion strains, locus YDR150W, strain NUM1, stronger effect = lower value.
Setting [5] is: S. cerevisiae deletion strains, locus YEL061C, strain CIN8, stronger effect = lower value.
The mark [6] stands for this setting: S. cerevisiae deletion strains, locus YGR078C, strain PAC10, stronger effect = lower value.
[7] abbreviates: S. cerevisiae deletion strains, locus YHR030C, strain SLT2, stronger effect = lower value.
Setting [8] is: S. cerevisiae deletion strains, locus YHR087W, strain rtc3, stronger effect = lower value.
The mark [9] stands for this setting: S. cerevisiae deletion strains, locus YJL187C, strain SWE1, stronger effect = lower value.
Setting [10] is: S. cerevisiae deletion strains, locus YJR043C, strain POL32, stronger effect = lower value.
Where [11] appears, read: S. cerevisiae deletion strains, locus YJR075W, strain HOC1, stronger effect = lower value.
The mark [12] stands for this setting: S. cerevisiae deletion strains, locus YLR039C, strain RIC1, stronger effect = lower value.
The mark [13] stands for this setting: S. cerevisiae deletion strains, locus YLR058C, strain SHM2 (second series), stronger effect = lower value.
The mark [14] stands for this setting: S. cerevisiae deletion strains, locus YLR085C, strain ARP6, stronger effect = lower value.
The mark [15] stands for this setting: S. cerevisiae deletion strains, locus YLR262C, strain YPT6, stronger effect = lower value.
[16] abbreviates: S. cerevisiae deletion strains, locus YML094W, strain GIM5, stronger effect = lower value.
The mark [17] stands for this setting: S. cerevisiae deletion strains, locus YMR219W, strain ESC1, stronger effect = lower value.
[18] abbreviates: S. cerevisiae deletion strains, locus YMR263W, strain SAP30, stronger effect = lower value.
The mark [19] stands for this setting: S. cerevisiae deletion strains, locus YNL153C, strain GIM3, stronger effect = lower value.
The mark [20] stands for this setting: S. cerevisiae deletion strains, locus YNL298W, strain CLA4 (second series), stronger effect = lower value.
Where [21] appears, read: S. cerevisiae deletion strains, locus YNL322C, strain KRE1, stronger effect = lower value.
Where [22] appears, read: S. cerevisiae deletion strains, locus YNR030W, strain Alg12, stronger effect = lower value.
The mark [23] stands for this setting: S. cerevisiae deletion strains, locus YOL006C, strain TOP1, stronger effect = lower value.
Setting [24] is: S. cerevisiae deletion strains, locus YPL055C, strain LGE1, stronger effect = lower value.
[25] abbreviates: S. cerevisiae deletion strains, locus YPL241C, strain CIN2, stronger effect = lower value.
Setting [26] is: S. cerevisiae deletion strains, locus YPR135W, strain CTF4, stronger effect = lower value.
[27] abbreviates: S. cerevisiae strains, strain wild type, stronger effect = lower value.

On to `CCCc1cc(=O)oc2cc(OCC(=O)OCC)ccc12`, for which the normalized growth was 0.997 under setting [1]; 0.971 under setting [2]; 0.945 under setting [3]; 0.986 under setting [4]; 0.963 under setting [5]; 0.985 under setting [6]. Besides, the normalized growth is 0.759 under setting [7]; 0.963 under setting [8]; 0.991 under setting [9]; 1 under setting [10]; 0.972 under setting [11]; 0.995 (S. cerevisiae deletion strains, locus YKL190W, strain CNB1, stronger effect = lower value). Also, the normalized growth runs as follows: under setting [12], 0.925; under setting [13], 0.991; under setting [14], 0.913; under setting [15], 0.958; under setting [16], 0.883; under setting [17], 0.987. In addition, the normalized growth runs as follows: under setting [18], 1.03; under setting [19], 0.98; under setting [20], 0.961; under setting [21], 0.995; under setting [22], 0.965; under setting [23], 0.864. Also, the normalized growth runs as follows: under setting [24], 0.922; under setting [25], 1.04; under setting [26], 0.82; under setting [27], 0.99.

As for `O=C(O)C1C2CCC1C(O)C2` (centres undefined), the normalized growth was 0.99 under setting [1]; 1.02 under setting [2]; 0.981 under setting [3]; 1 under setting [4]; 1.02 under setting [5]; 0.998 under setting [6]. Further, the normalized growth was 0.98 under setting [7]; 0.99 under setting [8]; 1.02 under setting [9]; 1 under setting [10]; 1.02 under setting [11]; 0.967 under setting [12]. In addition, the normalized growth is 1.02 under setting [13]; 1.03 under setting [14]; 0.968 under setting [15]; 1.01 under setting [16]; 0.998 under setting [17]; 0.998 under setting [18]. The normalized growth is 1.01 (S. cerevisiae deletion strains, locus YMR307W, strain GAS1, stronger effect = lower value); 0.976 under setting [19]; 1 under setting [20]; 1 under setting [21]; 1.01 under setting [22]; 0.972 under setting [23]. Besides, the normalized growth runs as follows: under setting [24], 1.03; under setting [25], 0.997; under setting [26], 0.979; under setting [27], 0.967.

With `NC(=O)c1ncn(C2OC(CO)C(O)C2O)c1O` (centres undefined), the normalized growth was 1.01 under setting [1]; 1.01 (S. cerevisiae deletion strains, locus YAL040C, strain CLN3, stronger effect = lower value); 1.01 (S. cerevisiae deletion strains, locus YCL061C, strain MRC1 (second series), stronger effect = lower value); 1.01 (S. cerevisiae deletion strains, locus YDR363W, strain ESC2, stronger effect = lower value); 1 (S. cerevisiae deletion strains, locus YER002W, strain NOP16, stronger effect = lower value); 0.998 (S. cerevisiae deletion strains, locus YNL128W, strain TEP1, stronger effect = lower value). For the same molecule, the normalized growth reads like this: under setting [19], 1.02; (S. cerevisiae deletion strains, locus YNL175C, strain NOP13, stronger effect = lower value) 1; (S. cerevisiae deletion strains, locus YNL197C, strain WHI3, stronger effect = lower value) 1.01; (S. cerevisiae deletion strains, locus YNL224C, strain SQS1, stronger effect = lower value) 1; (S. cerevisiae deletion strains, locus YOR083W, strain WHI5 (second series), stronger effect = lower value) 1.02.

For `Cc1onc(-c2c(Cl)cccc2Cl)c1NC(=O)O/N=C\c1ccc(N(C)C)cc1`, the normalized growth is 0.807 (active) under setting [1]; 0.975 under setting [2]; 0.994 (S. cerevisiae deletion strains, locus YCL061C, strain MRC1, stronger effect = lower value); 0.978 under setting [3]; 0.693 (active) under setting [4]; 0.338 (active) under setting [5]. The normalized growth under setting [6] is 0.861 (active); the normalized growth under setting [7] was 0.12 (active); the normalized growth under setting [8] is 1.02; the normalized growth under setting [10] was 0.769 (active); the normalized growth under setting [11] is 1.04; the normalized growth under setting [12] was 0.865. In addition, the normalized growth under setting [13] is 0.992; the normalized growth under setting [14] was 0.0906 (active); the normalized growth under setting [15] was 0.956; the normalized growth under setting [16] is 0.152 (active); the normalized growth under setting [17] is 1.02; the normalized growth under setting [18] was 0.78 (active). Besides, the normalized growth is 0.907 (active) under setting [19]; 0.266 (active) under setting [20]; 0.962 under setting [21]; 0.357 (active) under setting [22]; 0.25 (active) under setting [23]; 0.624 (active) under setting [24]. Further, the normalized growth by setting is: under setting [25], 0.44 (active); under setting [26], 0.698; under setting [27], 0.956.

The record behind these values is PubChem BioAssay AID1159580 (chemical genetic matrix, 2015).
